{"source": "PubChem BioAssay AID449762", "about": "(Southern Research Specialized Biocontainment Screening …, 2010)", "note": "Among all 330,000 compounds or so, about 1,900 (0.58%) were called active. Inconclusive results (about 4%) are left out. The list is a sample of the results. Potency and affinity values are given separately. Unmarked numbers belong to inactive results. Cut-off read from the data, not from the text of the source: inconclusive = inhibition above about 70% without an active follow-up result; inactive = below that.", "data": [{"assay": "M. tuberculosis growth inhibition, HTS (AID 449762);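 note: bacterial growth assessed after seven days of incubation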", "settings": "M. tuberculosis H37Rv growth inhibition, 7H9 media; at 25 µM; stronger effect = higher value", "units": {"inhibition": "%"}, "values": [{"compound": "Cc1cc(C(=O)OCC(=O)Nc2ccc(F)cc2F)c(C)o1", "inhibition": 4.91}, {"compound": "O=C(/C=C/c1ccccc1)NC1CC2CCC1C2", "note": "(stereo not given)", "inhibition": -10.2}, {"compound": "COc1ccc(/C=C/C(=O)NC2CC3CCC2C3)cc1", "note": "(stereo not given)", "inhibition": 14.7}, {"compound": "Cc1c(C(=O)NC(C(C)C)C(C)C)cccc1[N+](=O)[O-]", "inhibition": -0.36}, {"compound": "CC1CN(c2ccc(C(=O)c3ccccc3C(=O)O)cc2[N+](=O)[O-])CC(C)O1", "note": "(stereo not given)", "inhibition": -1.03}, {"compound": "O=C1CCCC2=C1C(c1ccccn1)Nc1ccc(C(=O)c3ccccc3)cc1N2", "note": "(stereo not given)", "inhibition": -10.7}, {"compound": "O=C1CCCC2=C1C(c1ccco1)Nc1ccc(C(=O)c3ccccc3)cc1N2", "note": "(stereo not given)", "inhibition": 1.55}, {"compound": "O=C(NCc1cccnc1)c1cccc(OC2CCN(Cc3ccc(CO)o3)CC2)c1", "inhibition": 3.84}, {"compound": "CCOC(=O)N1CCc2c(sc(NC(=O)C3=COCCO3)c2C(N)=O)C1", "inhibition": -6.06}, {"compound": "CCOC(=O)N1CCc2c(sc(NC(C)=O)c2C(N)=O)C1", "inhibition": -2.99}, {"compound": "CCOc1ccccc1NC(=O)COC(=O)CC(NC(N)=O)c1ccc(Cl)cc1", "note": "(stereo not given)", "inhibition": 3.03}, {"compound": "CCc1c(C)sc2nc3c(C(=O)N4CCOCC4)cc(C(=O)c4ccccc4O)cn3c(=O)c12", "inhibition": 51.4}, {"compound": "COC(=O)c1cc(C(=O)c2cc(F)ccc2O)cn2c(=O)c3c(C)c(C)sc3nc12", "inhibition": 3.12}, {"compound": "CC(=NCc1cccnc1)c1c(O)n(-c2ccccc2)c(=O)[nH]c1=O", "inhibition": -3.76}, {"compound": "COc1ccc(O)c(-c2cc(-c3ccc(F)cc3)n[nH]2)c1", "inhibition": 0.76}, {"compound": "COC(=O)c1cc(-c2ccc(OC)cc2)n[nH]1", "inhibition": -1.36}, {"compound": "Cc1nc(SCc2c(F)cccc2Cl)n[nH]1", "inhibition": -11.2}, {"compound": "CCSC(=Nc1ccccc1)Nc1ccccc1", "inhibition": -1.05}, {"compound": "COc1ccc(C(CC(=O)NC(C)c2ccc(-c3ccccc3)cc2)NC(C)=O)cc1", "note": "(stereo not given)", "inhibition": 3.36}, {"compound": "Cc1cc(=O)[nH]c(N/N=C/c2c(O)n(-c3ccccc3)c(=O)c3ccccc23)n1", "inhibition": 31.9}, {"compound": "Cc1nnc(N/N=C/c2c(O)n(-c3cccc(C(F)(F)F)c3)c(=O)c3ccccc23)[nH]c1=O", "inhibition": 3.05}, {"compound": "CNS(=O)(=O)c1ccc2c(c1)oc(=O)c1cc(S(=O)(=O)NC)ccc12", "inhibition": -1.49}, {"compound": "Cn1c(=N)n(CC(=O)c2cccs2)c2ccccc21", "inhibition": -0.34}, {"compound": "COc1ccc(-c2ccnc3nc(N4CCOCC4)nn23)cc1", "inhibition": 1.34}, {"compound": "c1ccc(-c2ccnc3nc(N4CCN(c5ccccc5)CC4)nn23)cc1", "inhibition": -7.9}]}]}
